Key:
[1] = molecular target: Ribosomal protein S6 kinase alpha-6 (Homo sapiens) (UniProt Q9UK32); details: at 1 µM;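 note: each value is a mean inhibition of RSK4 from a GSK PKIS panel screen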
[2] = molecular target: T1, Serine/threonine-protein kinase Sgk1 (Homo sapiens) (UniProt O00141); details: at 0.1 µM
T1 sequence (whole entry): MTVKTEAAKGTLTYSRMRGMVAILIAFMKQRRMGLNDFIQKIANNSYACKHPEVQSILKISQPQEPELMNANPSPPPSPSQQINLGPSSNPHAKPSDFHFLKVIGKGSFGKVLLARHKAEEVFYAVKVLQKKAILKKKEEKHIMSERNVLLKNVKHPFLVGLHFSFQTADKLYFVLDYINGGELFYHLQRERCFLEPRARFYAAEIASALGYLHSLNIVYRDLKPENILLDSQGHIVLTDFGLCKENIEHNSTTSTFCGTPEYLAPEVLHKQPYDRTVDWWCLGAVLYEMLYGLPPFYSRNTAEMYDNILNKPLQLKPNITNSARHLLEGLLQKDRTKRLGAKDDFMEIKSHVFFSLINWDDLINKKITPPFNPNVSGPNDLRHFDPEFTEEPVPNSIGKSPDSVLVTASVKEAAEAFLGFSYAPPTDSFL

[3] = molecular target: T1, Serine/threonine-protein kinase Sgk1 (Homo sapiens); details: at 1 µM
[4] = molecular target: T2, Serine/threonine-protein kinase Sgk2 (Homo sapiens) (UniProt Q9HBY8); details: at 0.1 µM
T2 sequence (whole entry): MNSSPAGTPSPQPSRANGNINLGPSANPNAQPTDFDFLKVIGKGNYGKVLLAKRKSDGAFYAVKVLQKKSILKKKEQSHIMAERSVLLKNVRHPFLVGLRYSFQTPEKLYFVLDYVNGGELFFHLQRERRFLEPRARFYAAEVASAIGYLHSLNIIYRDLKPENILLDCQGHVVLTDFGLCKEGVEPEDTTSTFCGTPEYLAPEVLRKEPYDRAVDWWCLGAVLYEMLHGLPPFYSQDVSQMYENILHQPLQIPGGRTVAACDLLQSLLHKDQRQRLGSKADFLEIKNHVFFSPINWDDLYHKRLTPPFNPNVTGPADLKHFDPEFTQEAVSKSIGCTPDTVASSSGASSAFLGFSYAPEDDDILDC

[5] = molecular target: T2, Serine/threonine-protein kinase Sgk2 (Homo sapiens); details: at 1 µM
[6] = molecular target: T3, Serine/threonine-protein kinase Sgk3 (Homo sapiens) (UniProt Q96BR1); details: at 0.1 µM
T3 sequence (whole entry): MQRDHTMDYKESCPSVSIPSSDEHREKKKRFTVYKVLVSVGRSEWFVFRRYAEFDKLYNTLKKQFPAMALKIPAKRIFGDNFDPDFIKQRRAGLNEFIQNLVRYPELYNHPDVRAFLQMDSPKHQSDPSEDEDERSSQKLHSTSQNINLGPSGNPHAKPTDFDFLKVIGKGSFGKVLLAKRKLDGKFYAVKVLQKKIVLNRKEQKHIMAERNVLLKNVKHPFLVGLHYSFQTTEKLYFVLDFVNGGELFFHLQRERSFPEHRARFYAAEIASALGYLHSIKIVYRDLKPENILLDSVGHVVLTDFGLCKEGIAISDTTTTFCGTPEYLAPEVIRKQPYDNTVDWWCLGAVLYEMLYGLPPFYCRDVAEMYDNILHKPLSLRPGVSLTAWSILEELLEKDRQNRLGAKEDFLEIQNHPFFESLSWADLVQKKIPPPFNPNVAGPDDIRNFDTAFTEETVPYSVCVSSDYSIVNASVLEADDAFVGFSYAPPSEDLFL

[7] = molecular target: T3, Serine/threonine-protein kinase Sgk3 (Homo sapiens); details: at 1 µM
[8] = molecular target: 5'-AMP-activated protein kinase catalytic subunit alpha-1 (Homo sapiens) (UniProt Q13131); details: at 0.1 µM
Sequence of 5'-AMP-activated protein kinase catalytic subunit alpha-1 (Homo sapiens) (Q13131 whole entry, looked up): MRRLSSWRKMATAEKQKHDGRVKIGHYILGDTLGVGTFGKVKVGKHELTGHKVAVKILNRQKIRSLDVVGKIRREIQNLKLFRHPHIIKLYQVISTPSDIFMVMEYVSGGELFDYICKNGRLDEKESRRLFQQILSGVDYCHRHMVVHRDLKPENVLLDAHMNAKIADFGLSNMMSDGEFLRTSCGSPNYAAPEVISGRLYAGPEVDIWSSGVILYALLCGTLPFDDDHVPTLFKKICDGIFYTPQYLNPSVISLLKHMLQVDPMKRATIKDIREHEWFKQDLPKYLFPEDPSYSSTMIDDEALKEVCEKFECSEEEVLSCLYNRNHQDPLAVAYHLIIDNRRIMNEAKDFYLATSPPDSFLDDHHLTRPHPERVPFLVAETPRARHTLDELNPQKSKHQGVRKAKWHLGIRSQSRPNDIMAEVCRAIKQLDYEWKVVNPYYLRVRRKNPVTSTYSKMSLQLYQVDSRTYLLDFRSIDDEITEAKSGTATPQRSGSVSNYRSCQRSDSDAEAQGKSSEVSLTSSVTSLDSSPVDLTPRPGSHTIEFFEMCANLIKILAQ

[9] = molecular target: 5'-AMP-activated protein kinase catalytic subunit alpha-1 (Homo sapiens) (UniProt Q13131); details: at 1 µM
[10] = molecular target: 5'-AMP-activated protein kinase catalytic subunit alpha-2 (Homo sapiens) (UniProt P54646); details: at 0.1 µM
Sequence of 5'-AMP-activated protein kinase catalytic subunit alpha-2 (Homo sapiens) (P54646 whole entry, looked up): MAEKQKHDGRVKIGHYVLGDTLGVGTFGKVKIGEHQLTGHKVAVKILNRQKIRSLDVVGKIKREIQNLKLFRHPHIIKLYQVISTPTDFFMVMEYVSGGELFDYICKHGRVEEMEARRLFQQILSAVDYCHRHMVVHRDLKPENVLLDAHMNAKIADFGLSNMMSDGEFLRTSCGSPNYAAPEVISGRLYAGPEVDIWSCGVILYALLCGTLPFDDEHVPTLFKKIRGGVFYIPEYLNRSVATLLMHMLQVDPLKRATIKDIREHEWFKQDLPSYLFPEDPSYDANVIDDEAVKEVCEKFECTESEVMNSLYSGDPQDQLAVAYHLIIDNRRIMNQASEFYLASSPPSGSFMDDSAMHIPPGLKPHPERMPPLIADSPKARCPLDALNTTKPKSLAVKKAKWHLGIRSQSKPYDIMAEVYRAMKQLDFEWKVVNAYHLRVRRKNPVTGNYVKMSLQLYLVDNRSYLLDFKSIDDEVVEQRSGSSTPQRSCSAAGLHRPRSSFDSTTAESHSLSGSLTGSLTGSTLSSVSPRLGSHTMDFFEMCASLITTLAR

[11] = molecular target: 5'-AMP-activated protein kinase catalytic subunit alpha-2 (Homo sapiens) (UniProt P54646); details: at 1 µM
[12] = molecular target: T4, NUAK family SNF1-like kinase 1 (Homo sapiens) (UniProt O60285); details: at 0.1 µM
T4 sequence (whole entry): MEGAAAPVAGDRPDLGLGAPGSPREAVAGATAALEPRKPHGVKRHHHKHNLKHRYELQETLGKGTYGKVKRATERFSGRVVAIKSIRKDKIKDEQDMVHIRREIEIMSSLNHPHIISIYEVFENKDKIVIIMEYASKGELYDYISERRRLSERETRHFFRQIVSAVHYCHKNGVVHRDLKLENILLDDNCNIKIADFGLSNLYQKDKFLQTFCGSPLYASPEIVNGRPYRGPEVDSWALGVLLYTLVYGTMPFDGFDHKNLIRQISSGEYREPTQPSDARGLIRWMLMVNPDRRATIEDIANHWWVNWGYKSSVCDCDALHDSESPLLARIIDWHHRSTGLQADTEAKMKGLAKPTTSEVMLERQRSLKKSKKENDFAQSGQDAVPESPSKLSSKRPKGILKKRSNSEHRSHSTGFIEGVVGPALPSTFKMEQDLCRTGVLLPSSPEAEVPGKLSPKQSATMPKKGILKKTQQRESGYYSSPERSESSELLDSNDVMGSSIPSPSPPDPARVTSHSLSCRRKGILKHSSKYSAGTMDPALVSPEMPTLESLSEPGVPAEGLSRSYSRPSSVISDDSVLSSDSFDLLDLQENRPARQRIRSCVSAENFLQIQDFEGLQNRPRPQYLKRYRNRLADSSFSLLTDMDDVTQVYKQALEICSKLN

[13] = molecular target: T4, NUAK family SNF1-like kinase 1 (Homo sapiens); details: at 1 µM
[14] = molecular target: T5, Serine/threonine-protein kinase BRSK1 (Homo sapiens) (UniProt Q8TDC3); details: at 0.1 µM
T5 sequence (whole entry): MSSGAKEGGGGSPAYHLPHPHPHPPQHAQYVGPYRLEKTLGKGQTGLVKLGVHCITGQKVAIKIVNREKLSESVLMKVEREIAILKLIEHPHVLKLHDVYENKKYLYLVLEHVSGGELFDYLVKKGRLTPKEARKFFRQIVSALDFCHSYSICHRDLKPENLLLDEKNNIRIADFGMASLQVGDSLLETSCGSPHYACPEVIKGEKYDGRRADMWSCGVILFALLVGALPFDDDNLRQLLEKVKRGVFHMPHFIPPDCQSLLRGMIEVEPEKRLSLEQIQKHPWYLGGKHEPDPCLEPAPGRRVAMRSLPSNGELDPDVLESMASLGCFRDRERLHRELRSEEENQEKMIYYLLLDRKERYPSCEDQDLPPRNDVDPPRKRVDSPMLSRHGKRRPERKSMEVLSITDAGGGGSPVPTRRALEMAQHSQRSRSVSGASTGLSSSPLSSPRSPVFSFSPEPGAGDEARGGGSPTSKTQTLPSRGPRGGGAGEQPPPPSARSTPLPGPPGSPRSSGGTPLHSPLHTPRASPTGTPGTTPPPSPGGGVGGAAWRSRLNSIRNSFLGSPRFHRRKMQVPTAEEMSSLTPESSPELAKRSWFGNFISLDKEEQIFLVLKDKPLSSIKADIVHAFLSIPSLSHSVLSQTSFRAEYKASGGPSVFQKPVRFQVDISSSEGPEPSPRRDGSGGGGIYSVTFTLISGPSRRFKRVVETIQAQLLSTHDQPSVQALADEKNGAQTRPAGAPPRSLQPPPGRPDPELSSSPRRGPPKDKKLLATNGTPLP

[15] = molecular target: T5, Serine/threonine-protein kinase BRSK1 (Homo sapiens); details: at 1 µM
[16] = molecular target: T6, Serine/threonine-protein kinase BRSK2 (Homo sapiens) (UniProt Q8IWQ3); details: at 0.1 µM
T6 sequence (whole entry): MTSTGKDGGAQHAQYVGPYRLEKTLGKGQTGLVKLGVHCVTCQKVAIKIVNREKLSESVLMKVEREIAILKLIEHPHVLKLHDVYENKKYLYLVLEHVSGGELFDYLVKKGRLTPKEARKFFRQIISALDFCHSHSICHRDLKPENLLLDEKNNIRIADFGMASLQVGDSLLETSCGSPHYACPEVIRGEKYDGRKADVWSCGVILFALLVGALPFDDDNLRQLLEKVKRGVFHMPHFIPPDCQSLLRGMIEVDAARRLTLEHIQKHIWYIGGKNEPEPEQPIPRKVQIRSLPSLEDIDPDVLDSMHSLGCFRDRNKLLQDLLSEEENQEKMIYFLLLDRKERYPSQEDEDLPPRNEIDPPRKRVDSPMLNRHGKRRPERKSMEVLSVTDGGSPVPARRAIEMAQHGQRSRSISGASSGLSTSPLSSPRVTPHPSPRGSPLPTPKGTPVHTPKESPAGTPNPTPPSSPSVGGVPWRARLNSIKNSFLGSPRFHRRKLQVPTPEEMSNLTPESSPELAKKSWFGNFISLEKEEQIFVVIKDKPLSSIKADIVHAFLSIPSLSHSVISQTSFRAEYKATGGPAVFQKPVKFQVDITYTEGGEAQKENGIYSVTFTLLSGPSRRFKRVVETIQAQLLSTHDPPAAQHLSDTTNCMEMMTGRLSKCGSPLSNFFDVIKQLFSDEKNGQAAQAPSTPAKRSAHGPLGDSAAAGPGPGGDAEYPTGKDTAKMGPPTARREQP

[17] = molecular target: T6, Serine/threonine-protein kinase BRSK2 (Homo sapiens); details: at 1 µM
[18] = molecular target: Calcium/calmodulin-dependent protein kinase type 1D (Homo sapiens) (UniProt Q8IU85); details: at 0.1 µM
Sequence of Calcium/calmodulin-dependent protein kinase type 1D (Homo sapiens) (Q8IU85 whole entry, looked up): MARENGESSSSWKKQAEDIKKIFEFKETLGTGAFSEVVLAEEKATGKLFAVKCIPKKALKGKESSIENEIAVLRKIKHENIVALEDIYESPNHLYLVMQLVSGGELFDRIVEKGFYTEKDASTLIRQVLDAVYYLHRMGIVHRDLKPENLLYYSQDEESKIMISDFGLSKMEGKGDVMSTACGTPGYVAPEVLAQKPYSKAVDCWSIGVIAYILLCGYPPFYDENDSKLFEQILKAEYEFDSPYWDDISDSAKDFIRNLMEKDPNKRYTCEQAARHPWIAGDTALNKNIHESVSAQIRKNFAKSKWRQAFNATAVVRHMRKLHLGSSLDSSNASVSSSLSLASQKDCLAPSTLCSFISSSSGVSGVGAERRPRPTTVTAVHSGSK

[19] = molecular target: Calcium/calmodulin-dependent protein kinase type 1D (Homo sapiens) (UniProt Q8IU85); details: at 1 µM
[20] = molecular target: Calcium/calmodulin-dependent protein kinase type II subunit alpha (Homo sapiens) (UniProt Q9UQM7); details: at 0.1 µM;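 note: reported values are averages (mean inhibition of CAMK2A)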
Sequence of Calcium/calmodulin-dependent protein kinase type II subunit alpha (Homo sapiens) (Q9UQM7 whole entry): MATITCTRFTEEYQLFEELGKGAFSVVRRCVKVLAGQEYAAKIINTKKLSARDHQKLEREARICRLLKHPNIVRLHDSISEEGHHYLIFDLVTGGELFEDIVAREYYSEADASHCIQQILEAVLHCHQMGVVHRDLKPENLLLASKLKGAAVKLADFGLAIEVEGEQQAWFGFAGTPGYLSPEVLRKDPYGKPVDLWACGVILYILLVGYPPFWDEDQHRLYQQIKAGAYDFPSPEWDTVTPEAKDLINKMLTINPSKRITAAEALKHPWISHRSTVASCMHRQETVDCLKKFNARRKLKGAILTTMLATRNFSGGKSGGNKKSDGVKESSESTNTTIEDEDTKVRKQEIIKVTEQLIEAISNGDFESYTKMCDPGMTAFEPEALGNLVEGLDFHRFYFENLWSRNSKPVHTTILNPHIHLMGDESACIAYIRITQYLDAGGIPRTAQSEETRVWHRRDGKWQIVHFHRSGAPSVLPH

Sequence of Ribosomal protein S6 kinase alpha-6 (Homo sapiens) (Q9UK32 whole entry): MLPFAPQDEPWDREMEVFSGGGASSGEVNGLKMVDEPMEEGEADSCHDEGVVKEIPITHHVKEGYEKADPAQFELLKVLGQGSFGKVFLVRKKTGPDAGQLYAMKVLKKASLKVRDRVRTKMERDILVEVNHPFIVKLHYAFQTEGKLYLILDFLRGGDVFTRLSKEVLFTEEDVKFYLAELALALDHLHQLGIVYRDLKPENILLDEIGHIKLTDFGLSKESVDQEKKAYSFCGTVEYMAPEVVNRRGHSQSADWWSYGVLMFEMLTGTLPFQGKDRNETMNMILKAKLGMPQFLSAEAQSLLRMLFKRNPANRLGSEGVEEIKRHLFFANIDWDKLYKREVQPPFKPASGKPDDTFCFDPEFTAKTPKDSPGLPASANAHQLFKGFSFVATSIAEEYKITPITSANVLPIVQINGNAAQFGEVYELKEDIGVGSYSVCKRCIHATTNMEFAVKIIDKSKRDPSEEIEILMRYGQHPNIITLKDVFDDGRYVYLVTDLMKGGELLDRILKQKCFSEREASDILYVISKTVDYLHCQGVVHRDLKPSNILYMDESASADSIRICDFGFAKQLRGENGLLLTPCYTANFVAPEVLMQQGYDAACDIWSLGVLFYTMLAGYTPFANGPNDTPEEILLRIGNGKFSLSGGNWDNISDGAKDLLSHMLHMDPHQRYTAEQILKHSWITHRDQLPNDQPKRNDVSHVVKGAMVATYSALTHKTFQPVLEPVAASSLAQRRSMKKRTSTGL

Compound | inhibition [1] [%] | inhibition [2] [%] | inhibition [3] [%] | inhibition [4] [%] | inhibition [5] [%] | inhibition [6] [%] | inhibition [7] [%] | inhibition [8] [%] | inhibition [9] [%] | inhibition [10] [%] | inhibition [11] [%] | inhibition [12] [%] | inhibition [13] [%] | inhibition [14] [%] | inhibition [15] [%] | inhibition [16] [%] | inhibition [17] [%] | inhibition [18] [%] | inhibition [19] [%] | inhibition [20] [%]
CC(C)c1ccc(Nc2nccc(-c3cnn4ncccc34)n2)cc1 | 1.84 | 1.8 | 3.19 | 0.34 | 3.21 | 2.01 | 0.79 | 1.84 | 3.55 | 2.35 | 4.11 | 12.6 | 48.9 | -0.04 | 3.13 | 1.33 | 4.11 | -0.71 | 2.35 | 1.42
C[C@@H](Oc1cc(-n2cnc3ccc(OC[C@@H](O)CO)cc32)sc1C(N)=O)c1ccccc1Cl | 12.7 | 1.2 | 0.68 | 1.68 | 2.9 | -1.63 | 0.55 | 0.18 | 5.73 | 0.26 | 2.08 | 6.98 | 39.1 | 15.7 | 55.8 | 24.2 | 68.3 | -0.01 | 0.92 | -2.71
O=S(=O)(CCOCc1ccc(-c2ccc3ncnc(Nc4ccc(OCc5cccc(F)c5)c(Cl)c4)c3c2)o1)c1ccccc1 | -0.62 | 1.34 | 2.27 | 3.28 | -0.92 | 3.38 | 1.38 | -0.69 | 1.2 | 4.55 | 1.68 | -2.09 | -0.72 | -0.74 | 1.37 | 1.25 | 2.98 | 0 | 0.46 | -0.52
CN(C)c1cc2c(Nc3ccc4c(cnn4Cc4ccccc4)c3)ncnc2cn1 | 1.71 | 1.94 | 2.27 | 0.16 | -0.04 | 1.86 | 1.33 | 2.65 | 3.27 | 1.84 | 2.49 | 1.17 | 3.46 | 2.42 | 7.54 | 2.27 | 9.3 | -0.24 | 0.88 | 2.88
COc1cccc(-n2ncc3c(N/N=C/c4ccc(C)cc4)ncnc32)c1 | 3.14 | 0.12 | 3.62 | 1.23 | 2.8 | 3.8 | 2.61 | 1.9 | 6.98 | 7.16 | 6 | 6.88 | 16.2 | 6.04 | 9.05 | 5.73 | 12.7 | 0.52 | 3.47 | 3.6
COc1cc2ncnc(Nc3ccc4c(cnn4Cc4ccccc4)c3)c2cc1OC | 1.92 | 2.26 | 1.9 | 1.23 | -1.13 | 2.62 | 1.35 | 1.38 | 3.13 | 5.92 | 3.91 | -0.12 | 2.05 | 1.23 | 1.11 | 0.79 | 4.84 | 0.22 | 1.49 | 0.08
c1ccc(Nc2ncc(-c3ccccc3)o2)cc1 | 3.23 | 2.66 | 4 | 2.47 | 0.08 | 4.53 | 2.32 | 2.6 | 4.99 | 7.1 | 0.19 | -0.12 | 11 | 0.5 | 2.07 | 0.2 | 3.56 | 1.22 | 2.94 | 2.13
CS(=O)(=O)CCNCc1nc(-c2ccc3ncnc(Nc4ccc(OCc5cccc(C(F)(F)F)c5)cc4)c3c2)cs1 | 0.37 | -0.21 | -1.85 | 3.52 | 2.19 | 1.04 | 1.17 | 1.78 | 2.03 | 3.05 | 2.15 | 0.06 | 2.2 | 2.31 | -0.57 | 0.24 | 1.3 | -0.5 | 2.37 | 1.59
CN1CCN(C(=O)c2ccc(NC(=O)Nc3ccc(N(C)c4ccnc(Nc5ccc(CS(C)(=O)=O)cc5)n4)cc3)cc2)CC1 | 5.11 | 0.94 | 3.35 | 1.96 | 7.04 | 2.75 | 1.79 | 2.09 | 5.52 | 3.27 | 7.01 | 0.11 | 44.5 | 0.56 | 2.28 | 0.38 | 7.68 | 0.6 | 2.18 | 1.63
CCn1c(-c2nonc2N)nc2ccc(F)cc21 | 3.11 | 4.63 | 5.34 | 0.38 | 7.92 | 4.43 | 9.8 | 5.34 | 5.71 | 4.08 | 3.56 | 1.74 | 2.03 | 0.43 | 1.87 | 1.78 | 5.06 | 0.45 | -0.34 | 4.39
